In the library only some 11% were active in any assay of this set; here they are far more common.
L3MBTL1 block: blocks human L3MBTL1; 230,000 tested, 0.66% active; Q9Y468; AID 485360; Potency, µM (highest dose often 57.1 µM), actives largely listed as inhibitors; AlphaScreen L3MBTL1–H3K9me1 peptide binding; note: nearly all actives have a fitted effect of over 60% in size
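L3MBTL1 50 nM + b-AHA-H3(1-15)K9me1 75 nM, 30 min RT; compound added, 30 min RT; streptavidin donor/Ni-chelate acceptor beads 10 ug/mL each final, 30 min RT dark; AlphaScreen read.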
HP1b binding inh: inhibitors of HP1-beta chromodomain binding to methylated histone tails | AlphaScreen HP1-beta / biotin-H3K9me3 peptide binding | AID 540317 | 390,000 tested, 0.56% active | P83916 | Potency, µM (doses to about 114 µM), actives largely listed as inhibitors; note: nearly all actives have a fitted effect of over 70% in size
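Compound inhibition of the preformed complex between 50 nM HP1-beta and 50 nM biotinylated H3K9me3 peptide was read by AlphaScreen. Buffer was PBS pH 7.4 with 0.01% Tween-20. Incubations ran 30 min at room temperature, with 10 ug/mL donor/acceptor beads.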
BAZ2B inh: BAZ2B (human) inhibition; Q9UIF8; AlphaScreen BAZ2B-H3K14Ac peptide displacement; Potency, µM (titrated, usually from 114 µM), most hits filed as inhibitors; 360,000 tested, 4.4% active; note: nearly all actives have a fitted effect of over 60% in size
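Protein-peptide AlphaScreen: BAZ2B 50 nM, b-H3K14Ac 50 nM, 1x PBS pH 7.4 + 0.01% Tween-20. Preincubation 30 min RT; cpd 30 min RT (top 110 uM); beads 20 min RT, light-protected.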
JMJD2A Tudor inh: JMJD2A Tudor domain (human) inhibition; 390,000 tested, 4.4% active; O75164; Potency, µM (doses to about 114 µM), usual class: inhibitors; AlphaScreen JMJD2A-Tudor / H3K4me3 peptide binding; note: nearly all actives have a fitted effect of over 50% in size
PI5P4Ka inh: PI5P4K alpha (human) kinase inhibition; P48426; PI5P4Kalpha enzyme, ADP-Glo luminescence, 60 min; stronger effect = lower value; max response, %; 330,000 tested, 1.2% active; AID 652105; active = max response of -50% or lower; inconclusive = between -30% and -50%; inactive = -30% or higher; note: value at the top dose of about 77 µM
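qHTS, 1536-well: enzyme/substrate mix, compound by pin tool, 5 microM ATP final; RT 60 min; ADP-Glo reagents 1 (45 min) then 2 (30 min); luminescence.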
G9a inh: blocks human histone lysine methyltransferase G9a; Q96KQ7; G9a H3K9 monomethylation, AlphaScreen, 2 h; Potency, µM (series often up to 102 µM), hits mostly inhibitors; 350,000 tested, 8.8% active; AID 504332; note: nearly all actives have a fitted effect of over 75% in size
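AlphaScreen read-out: biotin-H3K9 peptide (500 nM) methylation by 20 nM enzyme with 20 uM SAM, 2 h at room temperature after 15 min compound preincubation; anti-monomethyl H3K9 antibody plus donor/acceptor beads, 10 min dark.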
A number is an active result; n = inactive; u = inconclusive; x = no result given; [ ] = remark or other dose. Unless noted, calls come from the whole dose curve; as a rule, active = well fitted inhibition curve with a large enough effect; inconclusive = small, poorly fitted or top-dose-only effect; inactive = no such curve, though single readings can be large or run the other way.

SMILES	L3MBTL1 block	HP1b binding inh	BAZ2B inh	JMJD2A Tudor inh	PI5P4Ka inh	G9a inh
COc1cc(/C=N/NS(=O)(=O)c2ccc(C)cc2)ccc1OCc1cccc(C(=O)O)c1	n	n	n	n	n	n
O=C(CC(c1cccs1)N1Cc2ccccc2C1=O)Nc1ccc(Cl)cc1 (stereo not given)	x	n	n	n	x	n
Cc1cc(/C=N/NC(=O)c2cccc(N(C)C)c2)c(C)n1-c1cc(C(=O)O)cc(C(=O)O)c1	x	32µM	x	40µM	u	11µM
CCCCN(CCCNC(=O)C1CCN(S(=O)(=O)CC)CC1)c1ccccc1	n	n	n	n	x	7.1µM
COC(=O)C1CSc2[nH]c(=O)sc2C1c1ccccc1 (stereo not given)	n	u	n	n	x	56µM
CCSc1nnc([C@@H]2CCCN2C(=O)OC(C)(C)C)o1	n	n	n	n	n	50µM
CC(C)CCN(Cc1ccco1)C(=O)c1cc2c(Cl)nc3ccccc3c2s1	x	n	n	n	x	n
C=CCN1C(=O)/C(=C/c2ccc(-c3ccc(F)cc3)o2)SC1=S	x	n	u	u	n	u
Cc1cc(C)c(NC(=O)C(C)n2nnc3sc(-c4ccccc4)cc3c2=O)c(C)c1 (stereo not given)	x	n	u	u	x	10µM
O=C(COc1ccc([N+](=O)[O-])cc1)Nc1cc(S(=O)(=O)N2CCCCC2)ccc1N1CCCCC1	n	n	n	20µM	n	1.8µM
CCOc1ccc(OCC)c(NS(=O)(=O)c2c(C)[nH]c(=O)[nH]c2=O)c1	x	n	n	n	x	n
CC(=O)OCC1=C(C(=O)O)N2C(=O)C(NC(=O)CCn3nc(C)c(Cl)c3C)C2SC1 (stereo not given)	x	n	n	n	n	u
CCN(CC)c1ccc(NC(=O)C2CCCN(S(=O)(=O)c3cccnc3)C2)c(C)c1 (stereo not given)	x	n	n	u	n	20µM
Cc1nnc2c(-c3ccccc3)nc3ccccc3n12	x	n	n	n	n	n[12.7 µM]
O=C(CSc1ccc(F)cc1)Nc1nnc(-c2ccco2)o1	n	n	35µM	u	n	n[0.501 µM]
NC(=O)c1c(NC(=O)CS(=O)(=O)c2ccc(Cl)cc2)sc2c1CCCC2	x	n	n	n	x	n
C=CCNc1nnc(SC2CC(=O)N(c3ccc(OCCC)cc3)C2=O)s1 (stereo not given)	x	n	n	35µM	n	8.9µM
CN(C)c1ccc(NC(=O)c2cnsn2)cc1	n	n	n	u	n	50µM
C=C(CC)C(=O)c1ccc(OCC(=O)O)c(Cl)c1Cl	n	n	n	n	n	70.8µM
Nc1nccc(-c2nn(-c3ccc(Cl)cc3)ccc2=O)n1	n	n	n	n	n	x
O=[N+]([O-])c1cccc(CNc2ccc3c(c2)CCC3)c1	n	40µM	20µM	1.4µM	n	13µM
CCN(c1ccc(NC(=O)COC(=O)c2cc3ccccc3oc2=O)cc1)C(C)C	u	u	32µM	28µM	n	22µM
CSc1ccc(CCNC(=O)c2ccc(CS(=O)(=O)c3ccc(Br)cc3)o2)cc1	x	n	n	n	x	n
Cc1cc2oc(C(=O)Nc3c(C(=O)Nc4ccccc4)oc4ccccc34)cc(=O)c2cc1C	x	n	n	n	x	n
COc1cccc(NC(=O)CN(C)CC(=O)NC(C)c2ccccc2)c1 (stereo not given)	n	n	n	n	n	71µM
SMILES	L3MBTL1 block	HP1b binding inh	BAZ2B inh	JMJD2A Tudor inh	PI5P4Ka inh	G9a inh
CC(C)C[C@@H](CN1CCC[C@@H]1CN1C(=S)NC[C@@H]1Cc1ccccc1)N1C[C@H](Cc2ccc(O)cc2)N(CC2CCCCC2)C1=S	x	x	x	x	n	x
COc1ccc(NC(=O)CSc2nncc3ccccc23)cc1	n	n	n	n	n	n
COc1ccccc1CNCC(=O)Nc1ccc(N2CCOCC2)cc1	n	n	50µM	40µM	n	4.5µM
CCn1c(SCC(=O)Nc2ccccc2C(=O)OC)nc2c1c(=O)n(C)c(=O)n2C	n	x	n	x	x	28.2µM
CC(=O)NC(Cc1c[nH]c2ccccc12)C(=O)OCC(=O)Nc1ccc2c(c1)OCO2 (stereo not given)	n	n	n	n	n	n
Cc1cc2c(cc1C)N(C(=O)CCl)CC(=O)N2	x	x	x	x	n	x
CCOc1ccc(NC(=O)CSc2nnc(-c3ccncc3)n2-c2ccccc2)cc1	x	n	n	n	x	n
Cc1ccc(S(=O)(=O)Oc2ccc3c(c2)O/C(=C\c2cccnc2)C3=O)cc1	x	n	n	u	x	n
CN1CCN(C(=O)CSc2nc(-c3cccs3)ccc2C#N)CC1	n	n	n	u	u	39.8µM
Cc1cc(CNC(=O)c2ccc3c(c2)OCO3)c2ccccc2n1	n[11.4 µM]	n	n	n	n	35µM
O=C(CCc1nc(-c2cccs2)no1)Nc1cccc([N+](=O)[O-])c1	x	n	n	n	x	n

Screening data: PubChem, National Center for Advancing Translational Sciences (NCATS)
